Measured values: the supplement of paper PMC9399229
Structures can show the parent of a compound that is named as a salt. ± gives the standard deviation of the averaged measurements. In all, about 1,900 compounds were measured (“relative cell viability (CellTiter-Glo), compound alone”: median about 1, lowest 2% from about 0.16 on). This is one part of a sample in which the lowest values are shown more often than they occur.

Tested on: Hep3B
Test: relative cell viability (CellTiter-Glo), compound alone (fraction); higher = more viable cells (less growth inhibition)
Settings: cabozantinib 0 µM; 4 days

First: CNc1nc(Nc2cnn([C@H]3CCN(C4COC4)C[C@@H]3F)c2Cl)ncc1C(F)(F)F
Second: C=CC(=O)N1CCC(Oc2cc3c(Nc4ccc(Cl)c(Cl)c4F)ncnc3cc2OC)CC1 [Poziotinib (HM781-36B)]
The relative cell viability of the first is higher: 1.14 ± 0.02 for the first, 0.933 ± 0.022 for the second.

Going from `Clc1ccc(C2(c3ccc(-c4cn[nH]c4)cc3)CCNCC2)cc1` to `c1cc(-c2cnn3cc(-c4ccc(N5CCNCC5)cc4)cnc23)c2cccnc2c1`, the relative cell viability falls from 0.972 ± 0.2 to 0.142 ± 0.013.

Going from `CC1=C(C(=O)OC2CCCCC2)C(c2ccc([N+](=O)[O-])cc2)C2=C(CC(C)(C)CC2=O)N1` (stereo not drawn) to `COc1cccc2c1C(=O)c1c(O)c3c(c(O)c1C2=O)C[C@@](O)(C(=O)CO)C[C@@H]3O[C@H]1C[C@H](N)[C@H](O[C@@H]2CCCCO2)[C@H](C)O1` [Pirarubicin], the relative cell viability falls from 1.19 ± 0.022 to 0.157 ± 0.078.

`COC(=O)C1=CO[C@@H](O[C@@H]2O[C@H](CO)[C@@H](O)[C@H](O)[C@H]2O)[C@@H]2C(CO)=CC[C@H]12` [Geniposide] and `CNc1ncnc2c1ncn2[C@@H]1O[C@H](CO)[C@@H](O)[C@H]1O` [N6-methyladenosine (m6A)] are within error of each other in relative cell viability: 1.11 ± 0.078 for the first, 1.15 ± 0.042 for the second.

`COc1ccc(NS(=O)(=O)c2sc3ccc(Cl)cc3c2C)cc1N1CCNCC1` and `COc1cc(-c2cc(-c3ccc(N4CCNCC4)cc3)cnc2C)cc(OC)c1OC` are within error of each other in relative cell viability: 0.974 ± 0.19 for the first, 0.937 ± 0.023 for the second.

First: CCNC(=O)C#Cc1ccc2c(C(=Nc3ccc(CN(C)C)cc3)c3ccccc3)c(O)[nH]c2c1
Second: O=C(COc1cccc2c(=O)[nH]ccc12)c1ccccc1
The relative cell viability of the first is lower: 0.278 ± 0.007 for the first, 1.16 ± 0.033 for the second.

`CCOC(=O)CCNc1cc(N2CCc3ccccc3CC2)nc(-c2ccccn2)n1` and `CCCNCC(O)COc1ccccc1C(=O)CCc1ccccc1` (stereo not drawn) [Propafenone HCl] are within error of each other in relative cell viability: 0.742 ± 0.084 for the first, 0.855 ± 0.07 for the second.

Going from `Cc1cc(OCc2nnc(SC3CCCC3)n2-c2cccnc2)ccc1-c1ccc(S(C)(=O)=O)cc1` to `COc1ccc(-c2cnc3c(-c4cccc5ncccc45)cnn3c2)cc1`, the relative cell viability rises from 1.07 ± 0.024 to 1.31 ± 0.03.

`CCOC(=O)Nc1cc(-c2ccc(C)c(NS(C)(=O)=O)c2)nn2c(C)nnc12` [Bromosporine] and `Cc1cc(NC(=O)c2cccc(NC(=O)/C=C/CN(C)C)c2)ccc1Nc1nccc(-c2cccnc2)n1` are within error of each other in relative cell viability: 0.851 ± 0.044 for the first, 0.837 ± 0.011 for the second.

Compared with `CCc1c(O)cc(O)c(C(=O)c2ccc(OCCN3CCOCC3)c(OC)c2)c1CC(=O)N(CCOC)CCOC`, `COc1cc(C(=O)NC2CCCNC2)cc(OC)c1OC` (stereo not drawn) [Troxipide] is higher in relative cell viability: 0.48 ± 0.01 for the first, 1.07 ± 0.12 for the second.

Going from `COC(=O)C[C@H](NC(=O)[C@H](C)NC(=O)[C@@H](NC(=O)OCc1ccccc1)C(C)C)C(=O)CF` to `O=C(NO)c1cccc(C(=O)NCCc2ccccc2)c1`, the relative cell viability rises from 1 ± 0.094 to 1.16 ± 0.059.

`NC(=O)c1cccc2[nH]c(-c3ccc(C4CCCN4)cc3F)nc12` (stereo not drawn) and `NC(=O)Nc1sc(-c2ccc(F)cc2)cc1C(N)=O` are within error of each other in relative cell viability: 0.981 ± 0.079 for the first, 1.1 ± 0.043 for the second.

First: NC1=N[C@@](c2cccc(-c3cncnc3)c2)(c2ccnc(C(F)F)c2)c2cccc(F)c21
Second: Cc1cc(-c2ccc(CC(=O)Nc3ccc(-c4cccnc4)cc3)cc2)ccn1
The relative cell viability of the first is higher: 1.34 ± 0.037 for the first, 1.268 ± 0.0057 for the second.

Going from `COc1cccc2c1C(=O)c1c(O)c3c(c(O)c1C2=O)C[C@@](O)(C(=O)CO)C[C@@H]3O[C@H]1C[C@H](N)[C@H](O)[C@H](C)O1` [Doxorubicin (Adriamycin)] to `COc1cccc2c1C(=O)c1c(O)c3c(c(O)c1C2=O)C[C@@](O)(C(=O)CO)C[C@@H]3O[C@H]1C[C@H](N)[C@@H](O)[C@H](C)O1` [Epirubicin HCl], the relative cell viability falls from 0.144 ± 0.0086 to 0.0641 ± 0.0026.

Going from `COc1cccc2c1C(=O)c1c(O)c3c(c(O)c1C2=O)C[C@@](O)(C(C)=O)C[C@@H]3O[C@H]1C[C@H](N)[C@H](O)[C@H](C)O1` [Daunorubicin HCl] to `COc1ccc(C[C@H](N)C(=O)N[C@H]2[C@@H](O)[C@H](n3cnc4c(N(C)C)ncnc43)O[C@@H]2CO)cc1` [Puromycin 2HCl], the relative cell viability falls from 0.0682 ± 0.0026 to 0.0517 ± 0.001.

Compared with `O=C(O)c1cc(I)ccc1NC(=O)[C@H](Cc1ccccc1)NCc1ccccc1`, `C=CC(=O)Nc1ccc2ncnc(Nc3ccc(OCc4cccc(F)c4)c(Cl)c3)c2c1` is higher in relative cell viability: 1.03 ± 0.032 for the first, 1.41 ± 0.053 for the second.

`CN(C)CCN1C(=O)c2cccc3cc(N)cc(c23)C1=O` [Amonafide] and `CN1CCN(c2ccc(Nc3cc(-c4cccc(-n5ccc6cc(C7CC7)cc(F)c6c5=O)c4CO)cn(C)c3=O)nc2)CC1` are within error of each other in relative cell viability: 1.22 ± 0.09 for the first, 1.1 ± 0.14 for the second.

Going from `NC(=O)Nc1cc(-c2cccc(F)c2)sc1C(=O)N[C@H]1CCCNC1` to `COc1cc2ncc(-c3ccccc3)nc2cc1OC` [Tyrphostin AG 1296], the relative cell viability rises from 0.151 ± 0.016 to 1 ± 0.02.

Going from `Nc1nccc2c1ncn2C1C=C(CO)C(O)C1O` (stereo not drawn) [3-Deazaneplanocin A (DZNeP)] to `COc1nc(N)nc2c1ncn2[C@@H]1O[C@H](CO)[C@@H](O)[C@@H]1O` [Nelarabine], the relative cell viability rises from 0.933 ± 0.013 to 1.1 ± 0.035.

First: Cc1nc(C#Cc2ccnc(Cl)c2)c(C)n1-c1ccc(OC(F)(F)F)cc1
Second: O=C(/C=C/c1ccc2ccccc2n1)c1ccncc1
The relative cell viability of the first is higher: 1 ± 0.056 for the first, 0.167 ± 0.0076 for the second.

`CCOC(=O)n1ccn(C)c1=S` [Carbimazole] and `O=C(c1cncc(Br)c1)N1CCC(N2CCCC2)CC1` are within error of each other in relative cell viability: 1.02 ± 0.14 for the first, 1.03 ± 0.058 for the second.

With `CC(C=CC(=O)NO)=CC(C)C(=O)c1ccc(N(C)C)cc1` (stereo not drawn) [Trichostatin A (TSA)] the relative cell viability was 0.131 ± 0.019.
